Laboratory results as given in PubChem BioAssay (Tox21).
Results filed as inconclusive are left out. The source made the active and inactive calls. Unless noted, calls come from the whole dose curve.

How the values were obtained:
[1] = molecular target: Gonadotropin-releasing hormone receptor (Homo sapiens) (UniProt P30968); assay: Human gonadotropin-releasing hormone receptor (GnRHR) small molecule agonists, calcium flux assay in GnRHR-HEK293 cells (AID 1920063); note: nearly all actives have a fitted effect of over 35% in size
Chain of Gonadotropin-releasing hormone receptor (Homo sapiens) (P30968 whole entry, looked up): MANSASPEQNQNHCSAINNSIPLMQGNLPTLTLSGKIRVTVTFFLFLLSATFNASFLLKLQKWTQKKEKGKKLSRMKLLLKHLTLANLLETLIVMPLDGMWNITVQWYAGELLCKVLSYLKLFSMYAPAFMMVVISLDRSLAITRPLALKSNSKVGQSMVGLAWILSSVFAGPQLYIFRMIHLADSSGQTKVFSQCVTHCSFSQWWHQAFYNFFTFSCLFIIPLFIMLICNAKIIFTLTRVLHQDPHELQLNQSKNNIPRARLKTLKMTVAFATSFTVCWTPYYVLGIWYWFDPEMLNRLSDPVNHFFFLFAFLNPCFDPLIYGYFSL
How it was run: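 Intracellular calcium rise is the read-out: engineered human GnRHR HEK293 cells, dye-loaded, are exposed to DMSO-dissolved compounds and fluorescence at Ex/Em 480/540 is tracked for 3 min.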

[2] = molecular target: KiSS-1 receptor (Homo sapiens) (UniProt Q969F8); assay: Human kisspeptin (KISS1R) small molecule agonists, calcium flux assay in KISS1R-HEK293 cells (AID 1920064; active = well fitted activation curve with a large enough effect in the repeat runs)
Chain of KiSS-1 receptor (Homo sapiens) (Q969F8 whole entry, looked up): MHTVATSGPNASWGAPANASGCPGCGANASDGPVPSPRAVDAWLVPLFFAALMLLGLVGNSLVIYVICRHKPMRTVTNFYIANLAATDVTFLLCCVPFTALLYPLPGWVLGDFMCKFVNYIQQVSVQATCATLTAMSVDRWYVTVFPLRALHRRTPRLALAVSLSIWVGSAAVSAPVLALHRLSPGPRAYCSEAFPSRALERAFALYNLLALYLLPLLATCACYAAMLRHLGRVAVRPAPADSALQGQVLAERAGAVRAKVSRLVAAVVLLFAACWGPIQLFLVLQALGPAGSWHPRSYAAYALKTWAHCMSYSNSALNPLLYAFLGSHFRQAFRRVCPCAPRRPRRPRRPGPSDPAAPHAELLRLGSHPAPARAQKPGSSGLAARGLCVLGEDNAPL
How it was run: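 Concentration-response testing used 15 concentrations in triplicate on human KISS1R-expressing HEK293 cells. Calcium-dependent fluorescence (Ex/Em 480/540) was followed kinetically for 3 min after compound transfer.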

[3] = G protein-coupled receptor (GPCR) small molecule agonists, calcium flux assay: HEK293 wild type cell line counter screen (AID 1920065)
How it was run: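 Fluorescence intensity signals activation. After overnight (18 h) culture and a 1 h calcium dye load at 37 C, compounds are added by pin tool and the plate read at 480/540 nm for 3 min in 1 s steps.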

[4] = p53 small molecule agonists, cell-based qHTS assay with human liver microsomes (AID 1963577);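 note: p53 response element beta-lactamase reporter cells with liver microsomes plus NADPH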
How it was run: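 Metabolically competent format: test substances, human liver microsomes and NADPH (both 0.5 mg/mL final) incubated with p53RE-bla cells 16 h at 37 C. Beta-lactamase reporter signal then quantified by fluorescence.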

[5] = p53 small molecule agonists, cell-based qHTS assay with rat liver microsomes (AID 1963578)
How it was run: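 Each plate received p53RE-bla cells, then compound, then rat liver microsomes and NADPH (both 0.5 mg/mL final). Plates were held 16 h at 37 C, and beta-lactamase activity was detected with LiveBLAzer over 2 h.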

[6] = p53 small molecule agonists, cell-based qHTS assay with human liver microsomes: qHTS cell viability counter screen (AID 1963579); note: nearly all actives have a fitted effect of over 45% in size
How it was run: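 Tox21 library compounds, delivered from DMSO stocks, were tested on p53RE-bla cells together with 0.5 mg/mL human liver microsomes and 0.5 mg/mL NADPH (final) over 16 h at 37 C; CellTiter-Glo luminescence served as the cytotoxicity measure.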

[7] = p53 small molecule agonists, cell-based qHTS assay with rat liver microsomes: qHTS cell viability counter screen (AID 1963580); note: nearly all actives have a fitted effect of over 45% in size
How it was run: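 After the beta-lactamase ratio was read, CellTiter-Glo was added to the same wells and luminescence measured at 30 min; cells had been treated 16 h at 37 C with compounds, rat liver microsomes and NADPH (0.5 mg/mL final each).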

[8] = p53 small molecule agonists, cell-based qHTS assay: qHTS cell viability counter screen (AID 1963581); note: nearly all actives have a fitted effect of over 45% in size
How it was run: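 Luminescence from CellTiter-Glo, reflecting ATP content, serves as the cytotoxicity measure; it is taken after the 2 h reporter substrate step in HCT-116 p53RE-bla cells dosed for 16 h at 37 C.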

[9] = p53 small molecule agonists, cell-based qHTS assay (AID 1963582; active = well fitted activation curve with a large enough effect in the signal ratio in the repeat runs, not every such curve was filed as active; the % refers to the signal ratio)
How it was run: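 After plating, p53RE-bla cells sat 5 h in the incubator; compounds or DMSO vehicle were pinned in; a 16 h incubation at 37 C followed; FRET substrate was added and, 2 h later at RT, fluorescence was measured.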

[10] = molecular target: 5-hydroxytryptamine receptor 2A (Homo sapiens) (UniProt P28223); assay: 5-hydroxytryptamine receptor 2A (HTR2A) small molecule antagonists, cell-based qHTS assay (AID 1963586); note: nearly all actives have a fitted effect of over 45% in size
Chain of 5-hydroxytryptamine receptor 2A (Homo sapiens) (P28223 whole entry, looked up): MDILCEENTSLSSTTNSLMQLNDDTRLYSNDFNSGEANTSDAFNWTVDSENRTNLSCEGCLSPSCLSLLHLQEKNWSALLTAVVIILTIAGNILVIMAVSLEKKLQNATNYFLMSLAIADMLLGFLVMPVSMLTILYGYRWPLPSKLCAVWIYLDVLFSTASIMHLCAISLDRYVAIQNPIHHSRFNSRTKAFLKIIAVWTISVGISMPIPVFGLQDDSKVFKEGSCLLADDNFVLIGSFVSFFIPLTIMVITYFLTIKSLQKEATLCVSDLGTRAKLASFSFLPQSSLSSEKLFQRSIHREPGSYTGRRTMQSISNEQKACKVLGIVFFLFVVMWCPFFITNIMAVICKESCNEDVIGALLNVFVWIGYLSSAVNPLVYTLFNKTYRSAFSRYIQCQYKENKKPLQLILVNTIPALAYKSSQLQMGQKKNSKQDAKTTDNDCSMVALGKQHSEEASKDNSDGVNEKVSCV
How it was run: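 CHO cells stably expressing human HTR2A were plated for 18 h at 37 C, then loaded with calcium dye for 1 h. Compounds were preincubated 5 min at room temperature before DOI (4 nM solution) was added. Kinetic fluorescence was read for 3 min.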

[11] = molecular target: 5-hydroxytryptamine receptor 2A (Homo sapiens) (UniProt P28223); assay: 5-hydroxytryptamine receptor 2A (HTR2A) small molecule agonists, cell-based qHTS assay (AID 1963587); note: nearly all actives have a fitted effect of over 30% in size
How it was run: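 CHO cells stably expressing human HTR2A, plated 18 h, loaded with calcium dye 1 h at 37 C. Agonist mode: compounds added and intracellular calcium fluorescence recorded kinetically for 2 min at 1 sec intervals.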

[12] = molecular target: Muscarinic acetylcholine receptor M1 (Homo sapiens) (UniProt P11229); assay: Cholinergic receptor muscarinic 1 (CHRM1) small molecule antagonists, cell-based qHTS assay (AID 1963588); note: nearly all actives have a fitted effect of over 40% in size
Chain of Muscarinic acetylcholine receptor M1 (Homo sapiens) (P11229 whole entry, looked up): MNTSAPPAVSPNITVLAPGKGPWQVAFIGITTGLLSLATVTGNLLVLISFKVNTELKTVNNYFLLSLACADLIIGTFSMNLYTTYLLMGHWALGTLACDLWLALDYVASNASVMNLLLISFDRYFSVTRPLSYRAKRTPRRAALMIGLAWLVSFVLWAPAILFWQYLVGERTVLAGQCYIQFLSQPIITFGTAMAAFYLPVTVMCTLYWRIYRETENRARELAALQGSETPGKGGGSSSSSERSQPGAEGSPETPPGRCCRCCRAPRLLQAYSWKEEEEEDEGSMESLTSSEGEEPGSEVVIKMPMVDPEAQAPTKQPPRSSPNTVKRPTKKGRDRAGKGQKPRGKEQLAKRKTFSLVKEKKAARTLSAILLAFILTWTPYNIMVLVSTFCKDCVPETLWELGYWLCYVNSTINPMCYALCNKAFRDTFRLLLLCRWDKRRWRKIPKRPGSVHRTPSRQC
How it was run: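 Compounds were tested at 15 concentrations in three independent runs. Dye-loaded CHRM1-CHO cells were exposed 5 min at room temperature before stimulation by acetylcholine added at 50nM. Intracellular calcium was read kinetically on FDSS for 3 min.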

[13] = molecular target: Muscarinic acetylcholine receptor M1 (Homo sapiens) (UniProt P11229); assay: Cholinergic receptor muscarinic 1 (CHRM1) small molecule agonists, cell-based qHTS assay (AID 1963589); note: nearly all actives have a fitted effect of over 35% in size
How it was run: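 Fluorescent calcium dye reports M1 activation in stably transfected CHO cells. Compounds, 15 concentrations, added after 1 h dye loading at 37 C; kinetic reading at 1 sec intervals.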

[14] = cAMP Responsive Elements (CRE) small molecule agonists, cell-based qHTS assay (AID 1963590)
How it was run: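 Compound exposure lasted 3 h at 37 C/5% CO2 in CRE-bla HEK 293T cells grown in assay medium with 10% dialyzed FBS and 25 mM HEPES. Reporter signal came from LiveBLAzer B/G FRET substrate, 2 h, room temperature.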

[15] = cAMP Responsive Elements (CRE) small molecule antagonists, cell-based qHTS assay (AID 1963591; active = well fitted inhibition curve with a large enough effect in the signal ratio in the repeat runs, not every such curve was filed as active; the % refers to the signal ratio)
How it was run: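 Stimulation used NKH477 at a final 0.25 uM for 3 h in compound-treated CRE-bla HEK293T cells, seeded 18 h beforehand. Reporter activity was measured with LiveBLAzer B/G FRET substrate after 2 h at room temperature.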

[16] = molecular target: Beta-2 adrenergic receptor (Homo sapiens) (UniProt P07550); assay: Adrenergic beta2 receptor (ADRB2) small molecule antagonists, cell-based qHTS assay (AID 1963592); note: series mostly up to about 92 µM; nearly all actives have a fitted effect of over 50% in size
Chain of Beta-2 adrenergic receptor (Homo sapiens) (P07550 whole entry, looked up): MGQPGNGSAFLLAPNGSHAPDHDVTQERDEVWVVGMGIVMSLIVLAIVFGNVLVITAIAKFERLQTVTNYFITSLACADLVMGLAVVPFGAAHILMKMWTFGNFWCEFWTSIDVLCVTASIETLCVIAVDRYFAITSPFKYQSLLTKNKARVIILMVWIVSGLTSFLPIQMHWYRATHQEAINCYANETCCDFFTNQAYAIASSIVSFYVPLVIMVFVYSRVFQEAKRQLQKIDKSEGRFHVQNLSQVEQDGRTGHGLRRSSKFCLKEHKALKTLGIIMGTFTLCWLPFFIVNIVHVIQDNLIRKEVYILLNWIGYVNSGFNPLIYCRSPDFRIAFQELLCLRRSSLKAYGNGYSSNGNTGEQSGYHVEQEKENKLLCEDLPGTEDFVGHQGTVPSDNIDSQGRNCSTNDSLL
How it was run: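 Assay format: CHO-ADRB2 cells, 18-20hr seeding at 37C/5% CO2, then compound plus 1nM isoproterenol agonist mix for 0.5hr RT. Homogeneous time-resolved fluorescence cAMP detection after 1hr, expressed as 665/615 nm ratio.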

[17] = molecular target: Beta-2 adrenergic receptor (Homo sapiens) (UniProt P07550); assay: Adrenergic beta2 receptor (ADRB2) small molecule agonists, cell-based qHTS assay (AID 1963593);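 note: CHO cells stably overexpressing human ADRB2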
How it was run: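 CHO cells stably over-expressing ADRB2 were plated overnight at 37C, then dosed with compounds plus a stimulation mix containing 100uM IBMX and 25uM Ro-20-1724 for 0.5hr at room temperature. cAMP was measured by HTRF competition, 1hr.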

[18] = molecular target: D(2) dopamine receptor (Homo sapiens) (UniProt P14416); assay: Dopamine D2 receptor (DRD2) small molecule agonists, cell-based qHTS assay (AID 1963594); note: nearly all actives have a fitted effect of over 35% in size
Chain of D(2) dopamine receptor (Homo sapiens) (P14416 whole entry, looked up): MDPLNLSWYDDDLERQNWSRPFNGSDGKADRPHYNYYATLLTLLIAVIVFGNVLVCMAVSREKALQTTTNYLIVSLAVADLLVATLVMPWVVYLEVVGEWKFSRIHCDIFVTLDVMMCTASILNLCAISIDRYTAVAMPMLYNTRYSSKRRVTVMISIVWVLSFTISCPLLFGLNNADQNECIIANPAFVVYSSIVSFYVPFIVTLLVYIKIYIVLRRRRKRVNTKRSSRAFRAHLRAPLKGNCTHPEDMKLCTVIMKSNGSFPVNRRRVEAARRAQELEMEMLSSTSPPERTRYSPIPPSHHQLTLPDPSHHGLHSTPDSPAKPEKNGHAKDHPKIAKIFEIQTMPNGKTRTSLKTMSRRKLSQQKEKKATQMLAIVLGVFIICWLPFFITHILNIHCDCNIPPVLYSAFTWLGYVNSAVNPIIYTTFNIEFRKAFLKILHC
How it was run: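 HEK293 cells stably expressing human DRD2, pre-treated with PDE inhibitor Ro20-1724 (0.1 mM final) and compound 10 min at room temperature, then stimulated with NKH477 (200nM […]) for 30 min. cAMP read by HTRF (665/620 nm).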

[19] = molecular target: D(2) dopamine receptor (Homo sapiens) (UniProt P14416); assay: Dopamine D2 receptor (DRD2) small molecule antagonists, cell-based qHTS assay (AID 1963595; active = well fitted inhibition curve with a large enough effect in the signal ratio in the repeat runs, with a control signal flat; the % refers to the signal ratio)
How it was run: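 Human DRD2 antagonist qHTS measuring cAMP by HTRF. The cells are exposed to compound for 10 min, then to NKH477 (200 nM) and quinpirole (12 nM) for 30 min at RT, with Ro20-1724 (0.1 mM) present throughout.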
% is set by controls: 0 for no effect and ±100 for the full control effect.

OC[C@H]1O[C@H](O[C@H]2O[C@H](CO)[C@@H](O)[C@H](O)[C@H]2O)[C@H](O)[C@@H](O)[C@@H]1O
inactive: Potency [1] | Potency [2] | Potency [3] | Potency [4] | Potency [5] | Potency [6] | Potency [7] | Potency [8] | Potency [9] | Potency [10] | Potency [11] | Potency [12] | Potency [13] | Potency [14] | Potency [15] | Potency [16] | Potency [17] | Potency [18] | Potency [19]

COc1ccc(Br)c(C)c1
inactive: Potency [1] | Potency [2] | Potency [3] | Potency [4] | Potency [5] | Potency [6] | Potency [7] | Potency [8] | Potency [9] | Potency [10] | Potency [11] | Potency [13] | Potency [14] | Potency [15] | Potency [16] | Potency [17] | Potency [18] | Potency [19]

CC(=O)CCC(C)C
inactive: Potency [1] | Potency [2] | Potency [3] | Potency [4] | Potency [5] | Potency [6] | Potency [7] | Potency [8] | Potency [9] | Potency [10] | Potency [11] | Potency [12] | Potency [13] | Potency [14] | Potency [15] | Potency [16] | Potency [18] | Potency [19]

COc1ccccc1/C=C/C=O
inactive: Potency [1] | Potency [2] | Potency [3] | Potency [4] | Potency [5] | Potency [6] | Potency [7] | Potency [8] | Potency [9] | Potency [10] | Potency [11] | Potency [12] | Potency [13] | Potency [14] | Potency [15] | Potency [16] | Potency [18] | Potency [19]

O=c1oc2c(O)c(O)cc3c(=O)oc4c(O)c(O)cc1c4c23
inactive: activity change [1] 0.294% [at 11.8 µM, hits give high values] | activation [2] -1.64% [at 15.8 µM] | activation [3] 0.163% [at 11.8 µM] | activation [4] -4.17% [at 13.5 µM] | activation [5] -5.41% [at 13.6 µM] | activity change, negative = cytotoxicity [6] 3.06% [at 13.5 µM] | activity change, negative = cytotoxicity [7] -3.76% [at 13.5 µM] | activity change, negative = cytotoxicity [8] -7.94% [at 13.5 µM] | activation [9] -1.21% [at 13.5 µM] | activity, negative = inhibition [10] -5.93% [at 12.7 µM] | activation [11] 2.19% [at 15.9 µM] | activity, negative = inhibition [12] 14.7% [at 12.6 µM] | activation [14] -1.26% [at 19 µM] | activity change, negative = inhibition [15] -7.75% [at 18.9 µM] | activity change, negative = inhibition [16] -0.63% [at 19 µM] | activation [17] -28.3% [at 19 µM] | activation [18] 15.6% [at 19 µM] | activity change, negative = inhibition [19] 0.195% [at 18.9 µM]

CC(C)NC(=O)c1ccccc1N
inactive: Potency [1] | Potency [2] | Potency [3] | Potency [4] | Potency [5] | Potency [6] | Potency [7] | Potency [8] | Potency [9] | Potency [10] | Potency [11] | Potency [12] | Potency [13] | Potency [14] | Potency [15] | Potency [16] | Potency [18] | Potency [19]

CNC1(C)C2CCC(C2)C1(C)C (stereo unspecified)
inactive: Potency [1] | Potency [2] | Potency [3] | Potency [4] | Potency [5] | Potency [6] | Potency [7] | Potency [8] | Potency [9] | Potency [10] | Potency [11] | Potency [12] | Potency [13] | Potency [14] | Potency [16] | Potency [17] | Potency [18]

COc1ccccc1C=O
inactive: Potency [1] | Potency [2] | Potency [3] | Potency [4] | Potency [5] | Potency [6] | Potency [7] | Potency [8] | Potency [9] | Potency [10] | Potency [11] | Potency [12] | Potency [13] | Potency [14] | Potency [15] | Potency [16] | Potency [17] | Potency [18] | Potency [19]

CNC(=O)NC
inactive: Potency [1] | Potency [2] | Potency [3] | Potency [4] | Potency [5] | Potency [6] | Potency [7] | Potency [8] | Potency [9] | Potency [10] | Potency [11] | Potency [12] | Potency [13] | Potency [14] | Potency [15] | Potency [16] | Potency [18] | Potency [19]

CC1CC(=O)CC(C)(C)C1 (stereo unspecified)
inactive: Potency [1] | Potency [2] | Potency [3] | Potency [4] | Potency [5] | Potency [6] | Potency [7] | Potency [8] | Potency [9] | Potency [10] | Potency [11] | Potency [12] | Potency [13] | Potency [14] | Potency [15] | Potency [16] | Potency [17] | Potency [18] | Potency [19]

IC(I)I
inactive: Potency [1] | Potency [2] | Potency [3] | Potency [4] | Potency [5] | Potency [6] | Potency [7] | Potency [8] | Potency [9] | Potency [10] | Potency [11] | Potency [12] | Potency [13] | Potency [14] | Potency [15] | Potency [16] | Potency [18] | Potency [19]

CO[Si](CCCNCCC[Si](OC)(OC)OC)(OC)OC
inactive: Potency [1] | Potency [2] | Potency [3] | Potency [4] | Potency [5] | Potency [6] | Potency [7] | Potency [8] | Potency [9] | Potency [10] | Potency [11] | Potency [12] | Potency [13] | Potency [14] | Potency [15] | Potency [16] | Potency [17] | Potency [18] | Potency [19]

CCCCNc1ccccc1
inactive: Potency [1] | Potency [2] | Potency [3] | Potency [4] | Potency [5] | Potency [6] | Potency [7] | Potency [8] | Potency [9] | Potency [10] | Potency [11] | Potency [12] | Potency [13] | Potency [14] | Potency [16] | Potency [18] | Potency [19]
